PubChem BioAssay
Unmarked numbers belong to inactive results. Calls of active or inactive are those of the source.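 The calls were made as follows: active = inhibition at or above 50% relative to wild type and mutant plate controls; inactive = inhibition below 50%.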

Test: loss of swimming-algae plug formation – whole organism, Chlamydomonas reinhardtii, WT vs cilia-less mutant, absorbance, 96-well, primary screen (AID 463189);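 also: 0% = wild type cc124 cells in DMSO and 100% = ciliumless bld1 mutant cells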
Settings: Chlamydomonas reinhardtii gravitaxis, OD600 absorbance, 2 days; at 10 µM; active compounds read high
With `N[C@@H]1CONC1=O` the inhibition was 0.59%.
`CSc1ccc(C(=O)c2[nH]c(=O)[nH]c2C)cc1` showed an inhibition of -1.05%.
Work on `CCN1CCCC1CNC(=O)c1cc(S(N)(=O)=O)ccc1OC` (centres undefined) yielded an inhibition of 2.91%.
`Nc1ccc(N2C(=O)c3ccccc3C2=O)c(Cl)c1` showed an inhibition of -0.463%.
In the case of `O=C(Nc1ccccc1)c1cc([N+](=O)[O-])ccc1Cl`, the inhibition is reported as 2.4%.
`CCC(C)N(C)C(=O)c1cc2ccccc2c(-c2ccccc2Cl)n1` (centres undefined) showed an inhibition of 2.31%.
`O=C(O)C1CCCN(CCC=C(c2ccccc2)c2ccccc2)C1` (centres undefined) showed an inhibition of 11.4%.
For `O[Si](CCCN1CCCCC1)(c1ccc(F)cc1)C1CCCCC1` (centres undefined), the inhibition was -1.85%.
Compound `C[C@@H](CN1CCC(Cc2ccccc2)CC1)[C@@H](O)c1ccc(O)cc1` has an inhibition of 10.4%.
`N[C@@H](CC(=O)O)C(=O)O` showed an inhibition of 4.32%.
In the case of `CC(=O)N[C@H](C(=O)O)C(C)(C)SN=O`, the inhibition is reported as 3.53%.
With `CC(N)(Cc1ccc(O)c(O)c1)C(=O)O` (centres undefined) the inhibition was 6.85%.
With `O=C1C2C=CC=CC2=NC(=S)N1CCN1CCC(=C(c2ccc(F)cc2)c2ccc(F)cc2)CC1` (centres undefined) the inhibition was -0.94%.
Work on `CCCCCCCCCC[Si](C)(C)CCC(=O)NC(Cc1ccc(C)cc1)c1ccccc1` (centres undefined) yielded an inhibition of 1.73%.
`Cc1c(CC(C)(C)C(=O)O)n(Cc2ccc(Cl)cc2)c2ccc(F)cc12` gave an inhibition of 1.93%.
Compound `CCN(CC)CCOC(=O)c1ccc(N)cc1` has an inhibition of -0.871%.
For `[N-]=[N+]=Nc1ccc(C(=O)CSC[C@H](NC(=O)CC[C@H](N)C(=O)O)C(=O)NCC(=O)O)cc1`, the inhibition was -0.598%.
Work on `NCCS` yielded an inhibition of 8.28%.
In the case of `O=c1c(-c2ccc(O)cc2)coc2cc(O)ccc12`, the inhibition is reported as -7.57%.
Work on `CNC(=O)c1cc2c(cn1)[nH]c1ccccc12` yielded an inhibition of 4.1%.
For `COC(=O)C1=C(C)NC(C)=C([N+](=O)[O-])C1c1ccccc1C(F)(F)F` (centres undefined), the inhibition was 5.83%.
In the case of `COc1ccccc1N1CCN(CCCNc2c(C)c(=O)n(C)c(=O)n2C)CC1`, the inhibition is reported as 5.61%.
For `CC/C(=C(\c1ccccc1)c1ccc(OCCN(C)C)cc1)c1ccccc1`, the inhibition was 50.3% (active).
With `c1ccc(-c2ccccn2)nc1` the inhibition was 1.35%.
For `COc1ccc(NC(=O)c2ccc(-c3ccc(-c4noc(C)n4)cc3C)cc2)cc1N1CCN(C)CC1`, the inhibition was 47.6%.
`O=C(O)c1cc2cc(Cc3cccnc3)ccc2o1` showed an inhibition of -4.17%.
Compound `O=C(O)CCC/C=C\C[C@@H]1[C@@H](/C=C/[C@H](O)C2Cc3ccccc3C2)[C@@H](F)C[C@@H]1O` has an inhibition of -14%.
In the case of `CC(C)C(=O)c1c(C(C)C)nn2ccccc12`, the inhibition is reported as 52.8% (active).
`c1cnc2c(c1)ccc1cccnc12` showed an inhibition of 10.8%.
With `N=C(N)c1ccc(OCCCCCOc2ccc(C(=N)N)cc2)cc1` (tested in a mixture with another compound) the inhibition was 143% (active).
With `O=c1[nH]c2ccccc2c2ccccc12` the inhibition was 6.93%.
Compound `O=C1NCN(c2ccccc2)C12CCN(CCCC(c1ccc(F)cc1)c1ccc(F)cc1)CC2` has an inhibition of -2.36%.
For `CN1C[C@H](C(=O)N[C@]2(C)O[C@@]3(O)[C@@H]4CCCN4C(=O)[C@H](Cc4ccccc4)N3C2=O)C[C@@H]2c3cccc4[nH]cc(c34)C[C@H]21`, the inhibition was -12.5%.
`CCn1cc(C(=O)O)c(=O)c2cc(F)c(N3CCNC(C)C3)c(F)c21` (centres undefined) showed an inhibition of 3.51%.
With `O=C(O)c1cc(=O)c2ccccc2[nH]1` the inhibition was 9.15%.
Work on `Cc1ccc([N+](=O)[O-])cc1S(=O)(=O)N(C)C` yielded an inhibition of -11.4%.
With `CCCn1c(=O)c2[nH]c(-c3ccc(OCC(=O)Nc4ccc(C#N)cc4)cc3)nc2n(CCC)c1=O` the inhibition was 4.77%.
Work on `NC(N)=N/N=C/c1c(Cl)cccc1Cl` yielded an inhibition of 3.64%.
`C[C@H](Cc1ccccc1)Nc1ncnc2c1ncn2[C@@H]1O[C@H](CO)[C@H](O)C1O` (some centres undefined) gave an inhibition of 0.221%.
